CYP2C9 activ – human CYP2C9 activators, primary screen, biochemical, luminescence | recombinant CYP2C9, luciferin-H conversion; hits give high values; factor 1 = untreated enzyme, 0 = blocked | activation factor at 5 µM | 1.4% of 96,000 active | AID 1024, 2008;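 active = activation factor of 2 or more for CYP2C9 at a 5 µM dose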;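 note: 0 = sulfaphenazole-blocked wells and 1 = vehicle-only wells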
MRP-1 activ – H69AR viability gain despite doxorubicin, primary screen, MRP-1 activator project, H69AR cells, CellTiter-Glo. viability increase, % at 10 µM. viability rescue. 0.61% of 140,000 active;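 active = viability gain under doxorubicin at or above a set limit, the compound median plus 3 SD, cut at about 4.7% in these data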;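 note: MRP-1 overexpressing cells given doxorubicin 25 µM after compound pretreatment; 18-22 h compound pretreatment then 72 h with doxorubicin before readout; 0% = doxorubicin-only wells and 100% = vehicle-treated cells without doxorubicin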
CYP2C19 inhib – blockers of cytochrome P450 2C19 activity – biochemical, luminescence, ADME assay, primary screen; CYP2C19 Supersomes, luciferin-H EGE luminescence, 30 min; inhibition, % at 5 µM; 21% of 96,000 active; P33261;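 active = CYP2C19 inhibition above a set limit at 5 µM in the primary screen, cut at about 50% in these data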;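 note: plate controls were negative control wells for no effect and 2.5 mM tranylcypromine positive control for full effect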
Target sequence (P33261 whole entry, looked up): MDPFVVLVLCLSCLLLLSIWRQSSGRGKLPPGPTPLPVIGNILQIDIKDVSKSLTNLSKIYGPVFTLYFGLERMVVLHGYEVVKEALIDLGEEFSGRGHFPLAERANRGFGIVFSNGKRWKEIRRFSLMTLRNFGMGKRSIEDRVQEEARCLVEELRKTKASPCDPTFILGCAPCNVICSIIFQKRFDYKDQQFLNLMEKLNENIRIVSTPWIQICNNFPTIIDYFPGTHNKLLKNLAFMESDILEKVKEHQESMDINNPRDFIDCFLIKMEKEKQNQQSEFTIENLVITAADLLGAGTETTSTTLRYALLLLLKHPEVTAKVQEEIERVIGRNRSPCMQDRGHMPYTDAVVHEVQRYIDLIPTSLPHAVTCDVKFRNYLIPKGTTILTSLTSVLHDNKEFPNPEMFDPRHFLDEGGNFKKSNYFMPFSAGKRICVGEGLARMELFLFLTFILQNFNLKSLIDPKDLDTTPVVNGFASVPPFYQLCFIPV
MRP reversal – reversal of MRP1-mediated doxorubicin resistance, primary screen, H69AR cells, doxorubicin co-treatment | H69AR cells + 2 uM doxorubicin, CellTiter-Glo, 72 h | differential viability (reversal), % at 10 µM | 0.04% of 85,000 active;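 active = viability drop by adding the cancer drug above about 55%, with treated viability meeting a 40% cutoff, limit read from the data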;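 note: viability without doxorubicin minus viability with 2 µM doxorubicin for each compound; larger differential means the compound sensitizes cells more to doxorubicin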
CYP2C9 inh – blockers of cytochrome P450 2C9 activity – biochemical, luminescence, ADME assay, primary screen; AID 777, 2007; CYP2C9 Supersomes, luciferin-H conversion; 20% of 96,000 active; P11712; inhibition, % at 5 µM;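 active = blocking of liver enzyme CYP2C9 beyond about 50% at 5 µM, limit read from the data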
CYP2C19 activ – human CYP2C19 activators, primary screen, biochemical, luminescence. activation factor at 5 µM. Cytochrome P450 2C19 (Homo sapiens), P33261. 96,000 tested, under 10 active. recombinant CYP2C19, luciferin-H EGE luminescence; hits give high values; 0 = fully inhibited enzyme, 1 = untreated enzyme;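 active = activation factor of at least 2 at 5 µM in the primary screen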;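 note: 0 = wells with 2.5 mM tranylcypromine and 1 = vehicle-only wells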
* marks the source's active call; other numbers are inactive results; / = no result given. Rows were chosen to be rich in hits. Some 21% of all compounds tested hit in one or more screens of this group.

SMILES	CYP2C9 activ	MRP-1 activ	CYP2C19 inhib	MRP reversal	CYP2C9 inh	CYP2C19 activ
CCCc1nc(S(=O)(=O)Cc2ccc(Cl)cc2Cl)n[nH]1	1.5	0	73*	-9	-46	0.3
CCOC(=O)N1CCN(C(=O)COc2ccc(Br)cc2Cl)CC1	0.6	-2	86*	10	36	0.1
CCCCCn1c(Sc2nc3ccccc3s2)nc2c1c(=O)[nH]c(=O)n2C	0.5	-1	37	-16	51*	0.6
CC(C)CCSc1nc(N)c(C#N)cc1C#N	0.8	-3	14	-1	24	0.9
CC(=O)NC(Cc1c[nH]c2ccccc12)C(=O)N1CCc2ccccc2C1 (stereo not given)	0.5	-1	75*	10	47	0.2
COc1ccc(-c2nnc3n2C(C)(C)Cc2cc(OC)c(OC)cc2-3)cc1	1.6	-1	13	/	-63	0.9
Cc1cccc(OCCCC(=O)Nc2ccc3c(c2)OCO3)c1	0.5	-3	69*	0	54*	0.3
COc1ccc(NC(=O)CSc2nnc(-c3ccccc3C)n2N)cc1	0.3	0	58*	-5	74*	0.4
O=C(N1CCOCC1)N1CCN(Cc2ccccc2)CC1	1.1	0	82*	4	-10	0.2
Cc1ccc(C(=O)Nc2ccccc2C(=O)N2CCOCC2)cc1[N+](=O)[O-]	/	-1	/	/	/	/
COc1ccc(S(=O)(=O)N(CC(=O)Nc2cccnc2)c2ccccc2OC)cc1	0.1	-2	54*	-20	94*	0.5
CC(C)CNC(=O)CSc1nnc(-c2ccccn2)n1Cc1ccccc1	0.3	-2	80*	5	72*	0.2
CCC(C)C(NC(C)=O)C(=O)NC(=O)NC(c1ccccc1)c1ccccc1 (stereo not given)	0.2	0	78*	7	80*	0.2
CCOC(=O)c1c2n(c3c(NCc4ccccc4)ncnc13)CCCC2	0.2	-5	26	-3	77*	0.7
O=C(C1=COCCO1)N1CCN(C(c2ccccc2)c2ccccc2)CC1	0.3	0	4	-11	67*	1
CCCCCCCNC(=O)c1ccc(N2CCC3(CC2)OCCO3)c([N+](=O)[O-])c1	/	1	/	/	/	/
Cc1ccc(-c2nnn(CC(=O)N3CCN(c4ccccc4)CC3)n2)o1	0.9	-1	20	-3	14	0.8
NC(=O)c1ccsc1NC(=O)C1CCCN1S(=O)(=O)c1ccc(Cl)cc1 (stereo not given)	0.2	-2	61*	20	78*	0.4
O=C(CNS(=O)(=O)c1ccc(C(=O)N2CCCCC2)cc1)N1CCCCC1	1.2	0	5	-1	-16	0.9
O=C(NCc1ccco1)C1Cc2ccccc2CN1S(=O)(=O)c1ccccc1F (stereo not given)	/	/	/	1	/	/
COCCn1c(C)cc(C(=O)COC(=O)c2ccc3ncsc3c2)c1C	2*	0	29	-4	-99	0.7
CCSc1nnc(-c2ccncc2)n1Cc1ccccc1	1.2	-2	14	-14	-21	0.9
COc1ccc(C2CC(c3cccc(C)c3)n3nc(N)nc3N2)cc1 (stereo not given)	1	-3	17	6	-1	0.8
COc1ccc(C2C(C(C)=O)=C(C)Nc3ncnn32)cc1OC (stereo not given)	1	-1	-10	9	2	1.1
COc1ccc(CNC(=O)C2COc3ccccc3O2)cc1 (stereo not given)	/	-2	/	0	/	/
SMILES	CYP2C9 activ	MRP-1 activ	CYP2C19 inhib	MRP reversal	CYP2C9 inh	CYP2C19 activ
O=C(c1ccccc1Cl)N1CCN(c2ccccn2)CC1	0.2	0	82*	3	78*	0.2
CS(=O)(=O)N(CC(=O)NCCSCc1cccc(Cl)c1)c1ccc2c(c1)OCO2	0.2	0	88*	14	82*	0.1
O=C(CSc1nnc(-c2ccncc2)n1CC1CCCO1)Nc1cccc(O)c1 (stereo not given)	0.3	-1	36	-4	67*	0.6
Cn1c(=O)[nH]c(=O)c2c1nc(SCC(O)CO)n2Cc1ccccc1Cl (stereo not given)	1	0	-13	1	0	1.1
CCOC(=O)c1ccc(CSc2n[nH]c(C)n2)o1	0.8	1	65*	-9	20	0.3
O=C(CCCCn1c(=O)c2ccccc2n(CC(=O)Nc2ccc(F)cc2)c1=O)NCc1ccco1	0.2	0	55*	-8	81*	0.4
O=C(Nc1ccccc1Cl)c1ccc(COc2ccc3c(c2)CCC3)cc1	/	1	/	/	/	/
Cc1noc(C)c1CSc1nnc2scc(-c3ccccc3)n12	0.9	-2	10	0	9	0.9
CCN(CC)S(=O)(=O)c1cccc(C(=O)NC(Cc2c[nH]c3ccccc23)c2nnc3n2CCCCC3)c1 (stereo not given)	0.8	-3	6	-7	18	0.9
Cn1c(SCC(=O)Nc2ccc3nc(SCC(=O)N4CCCC4)sc3c2)nnc1-c1ccc(N)cc1	0.6	-2	16	/	38	0.8
COc1ccc(N(CC(=O)Nc2ccc3c(c2)OCCO3)S(C)(=O)=O)c(OC)c1	0.2	-3	26	13	84*	0.7
Cc1ccc(C2C3=C(CC(C)(C)CC3=O)N=C3c4ccccc4C(=O)C32)cc1 (stereo not given)	/	-1	/	/	/	/
N#Cc1c(NCCN)nc(-c2ccco2)c2c1CCCC2	0.8	-2	10	-10	24	0.9
Cc1ccc(-c2noc(CCC(=O)NC3CCCc4ccccc43)n2)cc1 (stereo not given)	0.4	0	4	-17	62*	1
COc1ccc(OC)c(S(=O)(=O)NCCc2ccccc2)c1	0.3	-1	87*	3	69*	0.1
CCc1ccc(NC(=O)C(CC)c2ccccc2)cc1 (stereo not given)	/	0	/	/	/	/
C/C(=N/NC(=O)c1cc2ccccc2cc1O)C1C(=O)c2ccccc2C1=O	0	-2	91*	-5	98*	0.1
CCn1c2ccccc2c2cc(NC(=O)c3ccc(Br)o3)ccc21	1	0	77*	-2	1	0.2
COc1ccc2oc(=O)c(C(=O)N3CCc4ccccc43)cc2c1	2.2*	-1	0	-6	-117	1
CS(=O)(=O)N1CCCC(C(=O)N2CCc3ccccc3C2)C1 (stereo not given)	1	-3	13	/	2	0.9
O=C(NC1CCCC1)C1c2ccccc2C(=O)N1C1CCCCC1 (stereo not given)	1	-3	-11	2	-4	1.1
CCn1c(C(=O)N2CCc3ccccc3C2)cc2sccc21	1.1	-1	63*	17	-13	0.4
Cc1ccccc1NS(=O)(=O)c1cc(C(=O)Nc2cccc([N+](=O)[O-])c2)ccc1C	/	-1	/	/	/	/

Compound activity: PubChem BioAssay, several laboratories
